The supplement of paper PMC6555819

How the values were obtained:
Assay in all cases: PBM binding z-score (relative to random genomic background probes); higher = stronger binding; sequences stand for … in GC…GCGATTGACAGCGTAGAATGAAGG
[1] = test system: FXR:RXRa (NR concentration 270 nM, RXRa partner concentration 90 nM)
How it was run: (§1)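 Antibodies against each partner of ligand-free nuclear receptor dimers (one per run) detected binding on custom Agilent 4×180K protein-binding microarrays after 1 h incubation. The double-stranded probes had 34-nt variable regions carrying direct-repeat seeds, single-nucleotide variants, half-site ablations and random human genomic background sequences. Binding z-scores, from regression-normalized fluorescence, use the random background probes as reference.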

[2] = test system: LXRa:RXRa (NR concentration 270 nM, RXRa partner concentration 90 nM)
How it was run: as §1

[3] = test system: LXRa homodimer (NR concentration 270 nM)
How it was run: as §1

[4] = test system: LXRb:RXRa (NR concentration 270 nM, RXRa partner concentration 90 nM)
How it was run: as §1

[5] = test system: LXRb homodimer (NR concentration 270 nM)
How it was run: as §1

[6] = test system: PPARa:RXRa (NR concentration 270 nM, RXRa partner concentration 90 nM)
How it was run: as §1

[7] = test system: PPARg:RXRa (NR concentration 180 nM, RXRa partner concentration 90 nM)
How it was run: as §1

[8] = test system: PPARg:RXRa 270nM:90nM, anti-RXR (NR concentration 270 nM, RXRa partner concentration 90 nM)
How it was run: as §1

[9] = test system: PPARg:RXRa 30nM:10nM, anti-RXR (NR concentration 30 nM, RXRa partner concentration 10 nM)
How it was run: as §1

[10] = test system: PPARg:RXRa 90nM:30nM, anti-RXR (NR concentration 90 nM, RXRa partner concentration 30 nM)
How it was run: as §1

Sequence	PBM binding z-score [1]	PBM binding z-score [2]	PBM binding z-score [3]	PBM binding z-score [4]	PBM binding z-score [5]	PBM binding z-score [6]	PBM binding z-score [7]	PBM binding z-score [8]	PBM binding z-score [9]	PBM binding z-score [10]
TCTAGCAGGCCAGAGGGTCACTCACGAGGTACGG	0.586	0.658	-0.609	1.13	-1.2	2.2	1.46	2.63	1.82	2.54
TTACCAAGGTGAGCTGAGGTGGTTGATCCAACTC	-0.284	-0.505	-0.878	-0.761	-1.22	0.275	-0.0433	0.188	-0.313	0.186
ACAGACAGGTTAGTGAAGGTAACTCAGCTGGACG	0.616	0.393	-0.196	-0.21	-0.3	0.259	0.68	0.049	-0.22	0.0314
TGAATGAGGTTATAAGATCAGGCAACGTTGCAAA	1.34	1.51	-0.418	1.22	-0.11	2.69	1.48	2.02	1.21	1.73
CCTCGGAGGACAGAAGATCAGAGCTGTCCGCTTT	-0.222	-0.485	-0.602	-0.91	-1.2	-0.456	-0.0907	-0.214	-0.616	-0.38
TCAGACAGGTGAAGGCAACTCAGGTACGCAGTCG	0.773	0.656	-0.307	0.471	-0.243	0.995	0.701	1.77	3.36	2.58
TAGCCTGGGTCATGGGCCAGTATACCACGCGAAC	3.85	2.34	-0.426	2.04	-0.671	4.14	4.11	3.94	1.09	2.53
ATCGAAAGGTAGAGGTGAGTATAGAGAAAGGGAA	0.781	0.589	0.209	0.313	0.482	0.942	1	0.958	0.813	0.82
GCGGACAGGTGAAACGCAGGTAACTCAGGGTGGC	-0.363	-0.0756	-0.541	-0.243	-1.43	0.799	0.338	-0.205	-1.01	-0.756
CCAGACGGGTGAGAAGGTAACTCAGCCTCGATTA	-0.446	-0.488	-0.527	-0.4	-1.08	0.109	0.208	0.0448	-0.616	-0.191
TCACGGAGGACACGAAAGGTCAGAGCTCGACATC	3.04	4.14	3.14	3.07	-0.784	3.5	1.48	2.62	2.28	2.43
CAAACTAGGTTAAAGGTCAAAGTCGAGCCAACCA	6.87	6.3	5.27	6	2.67	7.07	13.2	11	14.1	13.4
ACTATTAGTTGAGAAGAGGGCAACCGATAGGTTG	0.199	0.323	0.0723	-0.0222	0.248	0.44	0.56	0.246	0.12	0.365
TCTTGGAGATCAAGCAGGTTAAGAAAGCCTGAGT	0.463	0.405	-0.249	0.297	-0.658	1.09	-0.253	1.39	2.35	1.84
ACTATTAGTTGAGACGAGGGCACCCGATAGGTTG	0.0849	0.0854	-0.0764	0.0614	0.318	0.202	0.813	0.197	0.108	0.163
GCTCGGAGGACAAGGTCAGAGCATTGTCCGTAGA	1.99	1.75	-0.445	1.15	-0.84	2.48	0.798	1.67	-0.55	0.636
TCTATTAGTTGAACGGCAACCGACGAGTCCGTTT	0.294	0.618	0.311	0.621	0.735	0.859	0.133	1.87	3.63	2.83
TGAATGACGTTATAAGATCAGGGAACGTTGCAAA	-0.0798	-0.0437	-0.351	-0.274	-0.245	-0.16	0.208	0.0909	0.775	0.526
ATCTCTAGGTAACAAGTTCAGTGTAAGAGAGGAC	0.924	0.672	0.835	0.727	1.14	1.52	1.37	2.11	0.896	1.48
TAGCCTAGGTCAGGTCGGGCCAGTATACGCTATA	2.66	1.06	-0.52	0.724	-0.502	1.71	0.639	0.781	-0.544	0.204
AGATTGAGGTTAAGATCAGGGAAACAGAATACAT	2.48	2.1	0.386	2.06	0.34	3.45	1.96	2.19	0.935	1.82
GTTGCTAGGTCAGGTTGGTCAGCTAACGGGTACG	1.81	1.32	0.459	0.947	0.434	1.68	0.88	1.31	-0.115	0.452
GTACCAAGGTGAATAGGGCGTTGATGAGTAGGCG	0.407	0.248	-0.214	-0.0331	-0.614	1.22	1.02	0.756	-0.0867	0.088
